This is a sample that favours compounds with a hit; in the whole collection about 2.4% have one here.
Mcl1-Noxa inh – Mcl-1/Noxa interaction inhibition | Q07820 | TR-FRET Mcl-1/Noxa peptide binding, 2 h | inhibition, % at 21.7 µM | 220,000 compounds, 1.5% hits;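 active = compounds that cut the protein-peptide binding signal by more than 50% relative to plate controls in a single-dose test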;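 note: His-tagged Mcl-1 with rhodamine Noxa BH3 peptide and terbium anti-His antibody; 0% = Mcl-1 plus Noxa peptide wells and 100% = peptide-only wells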
Target sequence (Q07820 whole entry, looked up): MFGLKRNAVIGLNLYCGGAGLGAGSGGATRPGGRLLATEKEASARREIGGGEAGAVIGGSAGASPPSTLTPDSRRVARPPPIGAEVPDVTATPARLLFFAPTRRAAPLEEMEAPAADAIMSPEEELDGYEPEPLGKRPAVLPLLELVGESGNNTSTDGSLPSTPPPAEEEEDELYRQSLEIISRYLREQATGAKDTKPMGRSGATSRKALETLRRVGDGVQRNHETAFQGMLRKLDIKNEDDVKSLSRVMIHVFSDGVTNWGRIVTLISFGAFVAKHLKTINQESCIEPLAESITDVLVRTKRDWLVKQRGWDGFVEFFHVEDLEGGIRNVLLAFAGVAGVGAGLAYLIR
Mcl-1 Bim block – human Bim-Mcl-1 interaction inhibition. Q07820. inhibition, % at 10 µM. Bead-based flow cytometry, Bim peptide-Mcl-1 binding. 190,000 compounds, 0.1% hits. AID 1009; in the data active = inhibition above about 40%;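 note: 0% = no compound tracer wells and 100% = peptide blocker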
zVAD death inh – blocks zVAD induced death of L929 cells | L929 zVAD necroptosis rescue, ATP luminescence, 24 h; with zVAD 60 µM | viability rescue, % at 10 µM | 220,000 compounds, 0.38% hits | AID 1377;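 active = activation, scaled between plate controls, above about 75%, limit read from the data; inactive = activation under that limit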;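 note: 0% = zVAD with DMSO and 100% = DMSO alone without zVAD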
Mcl1-Bid inh – Mcl-1/Bid interaction inhibition; TR-FRET Mcl-1/Bid-Dy647 peptide binding, 1536-well; inhibition, % at 21.7 µM; 220,000 compounds, 0.97% hits; Q07820;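 active = compounds that cut the binding signal by more than half at the single screening dose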;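 note: His-tagged Mcl-1 with europium anti-His antibody binding Bid BH3 peptide; 0% = Mcl-1 plus peptide wells and 100% = peptide-only wells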
TNF death inh – blocks TNF-alpha induced death of Jurkat FADD-/- cells | Jurkat FADD-/- TNF necroptosis rescue, ATP luminescence, 24 h; 0 = TNF only, 100 = no-TNF cells | activation (protection from cell death), % at 10 µM | 220,000 compounds, 0.068% hits | AID 463075;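 active = activation, meaning protection from cell death, of at least 50% relative to plate controls; inactive = activation below 50%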;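 note: necroptosis triggered by 40 ng/mL TNF-alpha added together with compound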
MCL1 BIM primary – MCL1-BIM-BH3 interaction inhibition (human); Q07820; GST-MCL1 / FITC-Bim-BH3 fluorescence polarization; inhibition, % at 10.9 µM; 320,000 compounds, 0.68% hits; AID 2057;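 active = inhibition above the mean inhibition of all tested compounds plus 3 SD, set per campaign, cut at about 40% in these data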;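 note: 0% = DMSO wells and 100% = unlabeled Bim-BH3 peptide control; higher means more loss of mP so more displacement of Bim peptide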
An asterisk follows results filed as active; . = not tested or not shown.

SMILES	Mcl1-Noxa inh	Mcl-1 Bim block	zVAD death inh	Mcl1-Bid inh	TNF death inh	MCL1 BIM primary
CCCS(=O)(=O)c1nc(S(=O)(=O)c2ccc(C)cc2)c(N2CCCC(C)C2)s1 (stereo not given)	.	.	.	.	.	0.4
Cc1ccc(Cn2c(SCC(=O)N/N=C/c3ccc(C)o3)nc3ccccc32)cc1	23.2	-2.0	-0.1	52.2*	-1.5	0.4
N#CCOC(=O)c1cc(S(=O)(=O)N2CCCCC2)ccc1N1CCOCC1	.	.	.	.	.	1.9
Cc1ccc(-n2nc3cc(C)c(N)cc3n2)cc1	90.3*	0.0	-0.8	-25.0	-4.3	7.7
CC1CN(CCCCOc2ccc(Cl)c3ccccc23)CC(C)O1 (stereo not given)	.	.	.	.	.	-1.8
CC(Oc1ccc(Cl)cc1Cl)C(=O)N(C)c1ccccc1 (stereo not given)	15.9	0.0	-0.9	94.2*	0.6	6.7
Cc1cc(C)c(S(=O)(=O)N2CCN(C(=O)CN3C(=O)NC4(CCCC4)C3=O)CC2)c(C)c1	.	.	.	.	.	-1.1
O=C(N/N=C/c1c[nH]c2ccccc12)c1cc(-c2ccc(-c3ccccc3)cc2)n[nH]1	46.6	0.0	1.9	51.5*	-8.3	-3.9
CC1(C)CCCN(C(=O)c2coc(=O)c(Br)c2)C1	79.0*	0.0	-0.5	-25.1	-2.4	.
O=C(O)CN1C(=O)/C(=C\c2cc(Br)ccc2OCc2ccccc2Cl)SC1=S	.	.	.	.	.	57.2*
CCCc1cc(C(=O)Nc2ccc(C(=O)c3ccc(C)cc3)cc2)n(C)n1	.	.	.	.	.	5.5
COc1c(C)cc(Br)cc1C(=O)Nc1ccc(S(N)(=O)=O)cc1	6.6	44.0*	-0.1	-30.5	-1.1	-0.7
O=[N+]([O-])c1cc(Br)cc(C=Nc2ccc3c(c2)OCO3)c1O	54.6*	.	-0.2	0.4	-6.0	15.8
Cc1[nH]n(-c2ccc(Br)cc2)c(=O)c1C=Nc1ccc(S(=O)(=O)Nc2nccs2)cc1	78.7*	0.0	-1.1	-71.3	-5.0	10.4
COc1cc(/C=C(\NC(C)=O)C(=O)Nc2cccc(O)c2)ccc1OC(C)=O	-1.7	-5.0	0.4	-22.2	1.8	-7.0
CCN(CC)c1ccc(CNc2nc3ccccc3n2CC)cc1	17.6	.	0.0	-40.6	2.2	6.2
O=c1[nH]c2ccccc2c2nc3ccccn3c12	-4.5	3.0	65.7	5.2	-8.3	-2.3
CC1=NN(c2ccccc2)C(=O)/C1=C\c1cn(-c2ccccc2)nc1C	-0.9	-6.0	1.4	68.2*	-0.8	-5.7
CN1C(=O)Nc2cccc3cccc1c23	.	.	.	.	.	6.6
COc1ccccc1NC(=O)COc1ccc(/C=N/NC(=O)CSCc2cc(C)cc(C)c2)cc1	-39.5	-5.0	2.8	57.3*	0.6	1.7
N=C1/C(=C/c2cccn2-c2ccc([N+](=O)[O-])cc2)C(=O)N=C2SC=CN12	61.2*	-7.0	1.5	-63.1	0.9	21.4
CC(C)(C)c1ccc(OCCC(=O)Nc2cccc(S(=O)(=O)N3CCOCC3)c2)cc1	.	.	.	.	.	-7.7
O=C(Nc1ccccn1)c1cc2cc([N+](=O)[O-])ccc2s1	35.7	0.0	-1.8	8.3	-2.5	1.6
CC(=O)c1ccc(S(=O)(=O)N2CCn3cccc3C2C)cc1 (stereo not given)	.	.	.	.	.	41.7*
O=C(/C=C/c1cccs1)Nc1scc(-c2ccccc2)c1C(=O)O	45.7	-2.0	6.3	93.2*	0.0	.
SMILES	Mcl1-Noxa inh	Mcl-1 Bim block	zVAD death inh	Mcl1-Bid inh	TNF death inh	MCL1 BIM primary
CN(C)c1ccc(Nc2nc(N)c([N+](=O)[O-])c(N3CCOCC3)n2)cc1	82.7*	1.0	5.0	-12.2	-16.4	22.4
CCOC(=O)c1ccc(N2NC(=O)/C(=C/c3ccc(OC(=O)c4ccco4)c(OC)c3)C2=O)cc1	56.2*	9.0	0.0	-42.6	1.1	20.0
COC(=O)c1cc(C(=O)OC)cc(N2C(=O)CC(Sc3nc(C)cc(C)n3)C2=O)c1 (stereo not given)	7.5	2.0	-0.2	-10.7	-0.4	5.2
COc1cc(/C=C2\SC(=O)N(Cc3ccc(Cl)cc3)C2=O)cc([N+](=O)[O-])c1O	91.7*	0.0	-0.2	90.5*	-6.5	.
COc1ccc(C(CC(=O)N2CCCC(C)C2)c2c(OC)cc(OC)c3c(-c4ccccc4)cc(=O)oc23)cc1 (stereo not given)	59.3*	.	-0.2	-102.5	2.6	19.7
COCCN(C(=O)CSc1nnc(-c2ccc(C)cc2)n1N)c1c(N)n(Cc2ccccc2)c(=O)[nH]c1=O	.	.	.	.	.	-11.4

Screening results as filed in PubChem BioAssay.
